# Source: the supplement of paper PMC7801607
# Columns and labels:
# CHO = test: % viability of CHO cells (MTT); higher = less toxic; conditions: 48 h
# How it was run: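 After overnight attachment of CHO cells seeded at 10^6 cells/well in 200 µL, the medium was exchanged for fresh medium holding compound at 2 or 20 µM. Exposure lasted 48 h. Survival was read with the colorimetric tetrazolium (MTT) assay and expressed as percent of untreated cells.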
# HepG2-A16-CD81 = test: % inhibition of HepG2 viability (CellTiter-Glo); higher = more toxic; conditions: 5 µM
# [1] = test system: Plasmodium falciparum NF54 stage IV/V gametocytes; test: % inhibition of gametocyte viability (PrestoBlue); higher = more inhibition; conditions: 48 h
# How it was run: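 Compound at 1 or 5 µM was incubated with Stage IV/V NF54 gametocytes (2% gametocytaemia, 5% haematocrit) for 48 h at 37 °C, stationary and hypoxic. A 2 h PrestoBlue step followed, with fluorescence read at 612 nm on transferred supernatant. Inhibition of gametocyte viability, in percent, was normalised to vehicle and kill controls from a single run.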
# [2] = test system: Plasmodium falciparum NF54 asexual blood stage; test: % inhibition of asexual blood stage proliferation (pLDH); higher = more inhibition; conditions: 72 h
# How it was run: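 Compound was tested at 2 or 20 µM against Plasmodium falciparum NF54 ring stages (1% haematocrit, 2% parasitaemia) for 72 h at 37 °C in 4% CO2, 3% O2 and 93% N2. Survival was read at 620 nm with the parasite lactate dehydrogenase assay, and inhibition of asexual proliferation was given as a percentage of controls.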
# [3] = test system: Plasmodium falciparum NF54 stage IV/V gametocytes; test: % inhibition of gametocyte viability (ATP bioluminescence); higher = more inhibition; conditions: 24 h
# How it was run: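 Compound at 1 or 5 µM was tested on stage IV/V NF54 gametocytes, enriched on density gradients and plated at 30,000 per well in 96-well plates. After 24 h at 37 °C, ATP was quantified by Promega BacTiter Glo bioluminescence. Values are percent inhibition of gametocyte viability from one run, normalised to controls.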
# [4] = test system: Plasmodium falciparum NF54 stage IV/V gametocytes; test: % inhibition of gametocyte viability (luciferase reporter); higher = more inhibition; conditions: 48 h
# How it was run: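 Percent inhibition came from luminescence and was normalised to controls in a single run. Gametocytes (stage IV/V, NF54-Pfs16-GFP-Luc line, 2% gametocytaemia, 2% haematocrit) were treated with compound at 1 or 5 µM and incubated for 48 h at 37 °C without agitation under hypoxia. Readings used 30 µL lysate with 30 µL Promega luciferin substrate on a GloMax-Multi+ reader, integrating for 10 s.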
# [5] = test system: Plasmodium berghei ANKA liver stage in HepG2-A16-CD81; test: % inhibition of liver stage parasite viability (luciferase); higher = more inhibition; conditions: 5 µM; 48 h
# Protocol: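 Single-concentration screen of the MMV Pandemic Response Box. P. falciparum NF54 asexual blood stages: pLDH assay, 72 h at 37 °C, 2 and 20 µM, n=2. Stage IV/V gametocytes (NF54): luciferase reporter (NF54-Pfs16-GFP-Luc, 48 h), ATP bioluminescence (24 h) and PrestoBlue (48 h) at 1 and 5 µM, n=1. P. berghei liver stage (luciferase in HepG2-A16-CD81, 48 h post infection) at 5 µM, n=4. All normalised to DMSO and kill controls as % inhibition.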
# 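For % inhibition of HepG2 viability (CellTiter-Glo) in this document: HepG2-A16-CD81 hepatoma cells plated as in the liver-stage assay but without sporozoites, with DMSO wells as negative and 25 µM puromycin as positive control.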
Compound,% viability of CHO cells (CHO; 2 µM) [%],% viability of CHO cells (CHO; 20 µM) [%],% inhibition of HepG2 viability (HepG2-A16-CD81) [%],% inhibition of gametocyte viability ([1]; 1 µM) [%],% inhibition of gametocyte viability ([1]; 5 µM) [%],% inhibition of asexual blood stage proliferation ([2]; 2 µM) [%],% inhibition of asexual blood stage proliferation ([2]; 20 µM) [%],% inhibition of gametocyte viability ([3]; 1 µM) [%],% inhibition of gametocyte viability ([3]; 5 µM) [%],% inhibition of gametocyte viability ([4]; 1 µM) [%],% inhibition of gametocyte viability ([4]; 5 µM) [%],% inhibition of liver stage parasite viability [5] [%]
Nc1cnn(C2OC(CO)C(O)C2O)c(=O)n1 (stereo unspecified),109,110,9.61,< 0,12.5,61.7,38.4,3.6,< 0,4.96,6.45,-44.9
O=C(O)CSc1cc(NS(=O)(=O)c2cccc3cccnc23)c2ccccc2c1O,95.5,80.9,2.37,< 0,29.3,70.5,81,0.374,< 0,< 0,< 0,35.4
COc1ccc(NS(=O)(=O)c2ccc(Cl)s2)cn1,98,100,6.74,< 0,6.82,22.6,48.5,< 0,< 0,4.39,< 0,-1.42
CCC(C)n1ncn(-c2ccc(N3CCN(c4ccc(OCC5COC(Cn6cncn6)(c6ccc(Cl)cc6Cl)O5)cc4)CC3)cc2)c1=O (stereo unspecified),119,119,26.2,2.77,1.55,10.1,83.4,3.02,< 0,< 0,< 0,46.4
Fc1ccc(-n2cc(Cn3c(-c4cccc(F)c4)nc4ccccc43)nn2)cc1,86.4,78.7,-1.61,< 0,43.7,9.59,83.1,< 0,< 0,< 0,< 0,6.9
C/C(=N\NC(=O)C1CC1c1ccccc1)c1ccc(NC(=O)c2ccco2)cc1 (stereo unspecified),101,69.1,-5.96,< 0,14.5,18.8,38.7,3.34,< 0,< 0,< 0,13.7
O=C1CCC(N2C(=O)c3ccccc3C2=O)C(=O)N1 (stereo unspecified),129,120,-2.75,< 0,< 0,30.6,69.3,< 0,< 0,0.963,6.01,25.6
CC(=O)O[C@H]1C[C@@]2(C)[C@@H](C[C@@H](O)[C@H]3[C@@]4(C)CC[C@@H](O)[C@@H](C)[C@@H]4CC[C@@]32C)/C1=C(\CCC=C(C)C)C(=O)O,108,97.1,-0.207,< 0,2,1.38,9.02,< 0,< 0,< 0,< 0,36.2
CCCC1(C2CC2)c2cc(Cl)ccc2NC(=O)N1C (stereo unspecified),60.2,59.9,1.91,< 0,6.87,18,53.6,< 0,< 0,0.472,< 0,-13.9
Nc1nc(-c2ccccc2)nc2[nH]nc(Nc3ccc(C(F)(F)F)cc3)c12,80.5,60.9,-9.27,15,7.65,20,80.5,< 0,< 0,< 0,< 0,53.1
Nc1ccc(-c2nc3cc(C(F)(F)F)ccc3n2C23CC4CC(CC(C4)C2)C3)cc1,97.3,130,-7.13,22.2,19.2,10.3,67.9,< 0,< 0,< 0,< 0,20.5
C[C@H]1COc2c(N3CCN(C)CC3)c(F)cc3c(=O)c(C(=O)O)cn1c23,92.1,104,-1.57,< 0,18,15.5,39.9,1.98,1.75,18.2,0.53,11.6
NCC(=O)Nc1ccc(-n2nc(C(F)(F)F)cc2-c2ccc3c(ccc4ccccc43)c2)cc1,124,64.1,9.92,22.9,12.6,1.4,67.6,31,93.6,< 0,< 0,20.2
CC[C@@H](CO)NCCN[C@@H](CC)CO,85,50.4,-1.81,< 0,25,42.9,37.6,0.155,0.768,< 0,< 0,32.9
Oc1cc(-c2cccc3ccccc23)[nH]n1,109,68.8,2.56,4.17,26.7,3.8,-4.8,< 0,< 0,< 0,< 0,45.4
CCC(C)NCC(O)Cn1c2ccc(Cl)cc2c2cc(Cl)ccc21 (stereo unspecified),112,1.87,1.41,33.3,87.6,68.7,81.8,6.9,68.2,< 0,91,-2.71
CC(C)Oc1ccc(-c2nc(-c3cccc4c3CC[C@@H]4NCCO)no2)cc1C#N,113,117,-1.14,16.7,7.83,78.4,87.9,14.3,84.7,< 0,< 0,21.6
CC1CN(c2ncnc3c2c(-c2ccccc2)cn3-c2ccc(F)cc2)CC(C)O1 (stereo unspecified),82.6,122,6.07,17.3,1.77,75.6,95.5,< 0,< 0,< 0,< 0,37.1
O=C(Cn1cnc2ccccc2c1=O)Nc1ccccc1,100,84.1,-0.425,27.9,25.4,29.5,71.5,1.88,< 0,2.6,1.55,2.82

Compound,% viability of CHO cells (CHO; 2 µM) [%],% viability of CHO cells (CHO; 20 µM) [%],% inhibition of HepG2 viability (HepG2-A16-CD81) [%],% inhibition of gametocyte viability ([1]; 1 µM) [%],% inhibition of gametocyte viability ([1]; 5 µM) [%],% inhibition of asexual blood stage proliferation ([2]; 2 µM) [%],% inhibition of asexual blood stage proliferation ([2]; 20 µM) [%],% inhibition of gametocyte viability ([3]; 1 µM) [%],% inhibition of gametocyte viability ([3]; 5 µM) [%],% inhibition of gametocyte viability ([4]; 1 µM) [%],% inhibition of gametocyte viability ([4]; 5 µM) [%],% inhibition of liver stage parasite viability [5] [%]
CS(=O)(=O)c1ccc(Oc2ccc(Cl)cc2)cc1,98.9,121,-1.85,21.5,13.8,28.1,69.1,< 0,< 0,< 0,< 0,9.76
NC(=O)c1nccn([C@@H]2O[C@H](CO)[C@@H](O)[C@H]2O)c1=O,91.2,105,4.39,5.72,19.8,11.7,53.8,< 0,< 0,7.58,< 0,14.7
CCCCOC(=O)Nc1cc2nc(C3CCCCC3)[nH]c2cc1N(CC)CC,98.9,101,3.15,< 0,< 0,18.6,83.2,< 0,19.3,< 0,< 0,62
COc1ccc(CNC(=O)C(NS(=O)(=O)c2ccc3nc(C)sc3c2)C(C)C)cc1 (stereo unspecified),105,75.8,3.43,48.7,50.8,81.6,111,< 0,< 0,13.6,< 0,21.7
NC(=O)c1c(N)sc2c1CCCCC2,87,32,6.02,< 0,8.3,4.8,-4.48,< 0,< 0,0.638,1.6,-7.51
CCCCCCCCCN1C[C@@H](O)[C@H](O)[C@@H](O)[C@@H]1CO,94.1,58.9,4.62,< 0,3.2,38.4,25.3,< 0,< 0,2.02,2.49,-1.14
Nc1cc(-c2nc3ccccc3[nH]2)n[nH]c1=O,70.3,49.8,2.54,28.3,78.8,31.5,79.1,5.5,< 0,1.36,< 0,24
O=C(Nc1[nH]c(=O)ncc1F)c1ccccc1,103,106,1.79,1.43,5.2,2.42,1.98,< 0,< 0,< 0,< 0,24.1
CCCCc1ccc(-c2nc(C)c(C(=O)OC)s2)cc1,113,102,0.116,5.41,22.1,36.8,59.2,< 0,< 0,< 0,< 0,-103
CC1(C)C[C@H]1C(=O)N/C(=C\CCCCSC[C@@H](N)C(=O)O)C(=O)O,229,49.5,-5.39,25.1,25.8,20.8,20.1,< 0,< 0,< 0,< 0,12.4
CCN(CC)S(=O)(=O)c1ccc(Cl)c(C(=O)Nc2sc3c(c2C#N)CCCC3)c1,100,109,20.9,< 0,< 0,0.194,18.9,< 0,< 0,< 0,9.16,69.2
COc1c(F)c(F)cc2c(=O)c(C(=O)O)cn(C3CC3)c12,82.2,80.7,3.68,16.8,16.9,20.8,56.5,< 0,< 0,< 0,< 0,15.1
Cc1ccccc1NC(=O)Nc1cccc([N+](=O)[O-])c1,121,111,8.58,< 0,2.93,3.72,73.7,6.45,< 0,3.59,< 0,6.73
Nc1nc(=O)c(Br)c(-c2cccc(Cl)c2)[nH]1,102,109,6.4,9.16,21,18.2,68.9,4.05,< 0,< 0,5.01,-7.9
O=C(c1cc(O)nc2ccccc12)N1CCN(c2ccccc2)CC1,95.9,52.7,-2.09,< 0,< 0,24.8,48.3,4.72,10.4,< 0,< 0,34.2
Clc1cc2nc(C3CCNCC3)n(Cc3ccc(CNCCc4cnc[nH]4)cc3)c2cc1Cl,88.7,96.1,2.02,< 0,1.67,27.7,98,< 0,0.428,< 0,< 0,45.7
Cc1ccc(S(=O)(=O)Nc2cccc3cccnc23)cc1,76,-0.468,-5.32,13.9,< 0,55,103,< 0,47.3,< 0,5.04,27.6
O=[N+]([O-])c1ccc2c(CCc3c[nH]c4ccccc34)c[nH]c2c1,101,143,0.942,< 0,28,61.5,92.7,< 0,< 0,< 0,< 0,-60.7
O=C(Nc1nnc(-c2ccc(Cl)cc2)o1)c1ccc(F)cc1,94.3,106,-1.68,< 0,0.779,23.1,-13.5,< 0,< 0,< 0,1.27,63.4
